A short description of assay [1]: E. coli DRC41 culture turbidity changes, primary screen, E. coli filamentation inducer project, strain DRC41, OD650, 48 h (AID 1152).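 Further: E. coli MC1000 strain DRC41 lacking acrAB efflux pump and sulA.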 To be noted: E. coli DRC41 (acrAB sulA), higher = more signal, called active from +8 up or from −8 down.
The nature of assay [2]: small-molecule binders of probe aLefty1, primary screen, biochemical, small-molecule microarray, 635/667 nm fluorescence (AID 1153).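 Further: score merges spot fluorescence with signal-to-noise ratio from the scanned slide images.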 As to conditions: higher = more signal.
The nature of assay [3]: PSAC antagonists in infected red cells, primary screen, cell-based, P. falciparum Indochina, OD700, 1 h (AID 1154). As to conditions: P. falciparum Indochina infected RBC osmotic lysis, higher = more signal, called active from +8 up or from −8 down.
The nature of assay [4]: PSAC antagonists in infected red cells, primary screen, cell-based, P. falciparum Indochina, OD700, 2 h (AID 1155).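 Further: lysis reports solute entry through the parasite surface anion channel PSAC; channel blockers reduce lysis of infected cells.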 As to conditions: P. falciparum Indochina infected erythrocytes, osmotic lysis OD700; higher = more signal, called active from +8 up or from −8 down.
A short description of assay [5]: osmotic lysis modulators in infected erythrocytes, primary screen, PSAC antagonist project, cell-based, P. falciparum Indochina, OD700, 3 h (AID 1156). As to conditions: higher = more signal, called active from +8 up or from −8 down.
The nature of assay [6]: PSAC antagonists in infected red cells, primary screen, cell-based, P. falciparum Indochina, OD700, 18 h (AID 1157). As to conditions: P. falciparum Indochina infected erythrocytes, osmotic lysis OD700, 18 h; higher = more signal, called active from +8 up or from −8 down.
A short description of assay [7]: modulators of S6 phosphorylation in cells, primary screen, cell-based, A549, cytoblot, luminescence, serum-stimulated (AID 1158).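 Further: serum-stimulated A549 lung adenocarcinoma cells; signal is phosphorylated S6 detected by cytoblot immunostaining with HRP secondary.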 To be noted: A549 phospho-S6 cytoblot, 5 h, higher = more signal.
Assay [8] concerns the target NADPH oxidase 2 (Homo sapiens) (UniProt P04839). The assay can be described thus: NOX2-dependent H2O2 signal modulators, primary screen, NOX inhibitor project, cell-based, HEK293-NOX2, PMA-stimulated, Amplex Red fluorescence (AID 1159). Further: test concentration not given here. As to conditions: 45 min, higher = more signal, called active from +8 up or from −8 down.
The target of assay [9] is NADPH oxidase 4 (Homo sapiens) (UniProt Q9NPH5). The assay can be described thus: NOX4-dependent H2O2 signal modulators, primary screen, NOX inhibitor project, cell-based, HEK293-NOX4, tetracycline-induced, Amplex Red fluorescence (AID 1160). To be noted: 45 min, higher = more signal, called active from +8 up or from −8 down.
For assay [10], the target named is NADPH oxidase 5 (Homo sapiens) (UniProt Q96PH1). As to the kind of experiment: NOX5-dependent H2O2 signal modulators, primary screen, NOX inhibitor project, cell-based, HEK293-NOX5, Amplex Red fluorescence (AID 1161). As to conditions: HEK293-NOX5, ionomycin, 45 min, higher = more signal.
Assay [11] can be described thus: A549 cell viability effects, profiling panel, calcein-AM fluorescence, 48 h, basal (AID 1162). Further: test concentration not given here. As to conditions: higher = more signal.
A short description of assay [12]: adipocyte viability effects, profiling panel, cell-based, 3T3-L1 adipocytes, calcein-AM fluorescence, 48 h, basal (AID 1163). Further: test concentration not given here. As to conditions: 3T3-L1 adipocytes viability, higher = more signal.
Assay [13] can be described thus: HepG2 cell viability effects, profiling panel, calcein-AM fluorescence, 48 h, basal (AID 1164). Further: test concentration not given here. To be noted: higher = more signal.
Assay [14] in a line: MM1S cell viability effects, profiling panel, calcein-AM fluorescence, 48 h, basal (AID 1165).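 Further: viability of MM1S multiple myeloma cells under basal unstimulated conditions; test concentration not given here.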 As to conditions: higher = more signal.
Assay [15] is described as follows: basal RPMI8226 viability, no added stimulus, profiling panel, cell-based, calcein-AM fluorescence, 48 h, PK04 Diversity Set (AID 1166).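 Further: cells grown under basal conditions without added stimulus; test concentration not given here.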 To be noted: RPMI8226 myeloma viability, higher = more signal.
Assay [16] can be described thus: basal HepG2 mitochondrial membrane potential changes, profiling panel, cell-based, JC-1 fluorescence, 24 h, 100 nL compound (AID 1167). Further: test concentration not given here. As to conditions: higher = more signal.
A short description of assay [17]: basal 3T3-L1 adipocyte mitochondrial potential changes, profiling panel, cell-based, JC-1 fluorescence, 3T3-L1 adipocytes, 24 h, 100 nL compound (AID 1168). Further: test concentration not given here. As to conditions: JC-1 mitochondrial fluorescence, higher = more signal, called active from +8 up or from −8 down.
The nature of assay [18]: basal RPMI8226 mitochondrial membrane potential changes, profiling panel, cell-based, JC-1 fluorescence, 24 h, 100 nL compound (AID 1169). Further: test concentration not given here. As to conditions: RPMI8226 myeloma, JC-1 mitochondrial potential fluorescence, higher = more signal.
Assay [19] can be described thus: basal MM1S mitochondrial membrane potential changes, profiling panel, cell-based, JC-1 fluorescence, 24 h, 100 nL compound (AID 1170). Further: test concentration not given here. To be noted: higher = more signal.
Assay [20] is described as follows: A549 lung cancer cell viability effects, profiling panel, resazurin fluorescence, 24 h, PK04 Diversity Set (AID 1171). Further: test concentration not given here. As to conditions: higher = more signal, called active from +8 up or from −8 down. Background: Resazurin is reduced to fluorescent resorufin, in cell work by metabolically active cells.

Calls of active or inactive are those of the source.

Sequence of NADPH oxidase 4 (Homo sapiens) (Q9NPH5 whole entry, looked up): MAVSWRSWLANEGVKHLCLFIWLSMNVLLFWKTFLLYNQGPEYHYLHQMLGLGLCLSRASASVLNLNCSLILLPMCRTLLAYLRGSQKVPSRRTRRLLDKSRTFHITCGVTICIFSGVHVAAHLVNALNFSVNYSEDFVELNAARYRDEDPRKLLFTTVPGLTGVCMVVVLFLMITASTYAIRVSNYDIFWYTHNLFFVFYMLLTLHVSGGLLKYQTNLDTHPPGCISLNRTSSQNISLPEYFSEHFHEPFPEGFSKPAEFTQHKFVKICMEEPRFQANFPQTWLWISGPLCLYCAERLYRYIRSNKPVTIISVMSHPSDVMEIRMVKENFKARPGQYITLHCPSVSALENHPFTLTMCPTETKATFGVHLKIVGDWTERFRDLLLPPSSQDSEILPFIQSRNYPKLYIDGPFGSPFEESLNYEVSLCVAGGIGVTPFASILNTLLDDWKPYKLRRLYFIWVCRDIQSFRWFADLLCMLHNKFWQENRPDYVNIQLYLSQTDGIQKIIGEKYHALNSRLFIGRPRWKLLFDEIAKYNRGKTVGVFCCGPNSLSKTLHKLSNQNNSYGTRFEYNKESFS
Sequence of NADPH oxidase 5 (Homo sapiens) (Q96PH1 whole entry, looked up): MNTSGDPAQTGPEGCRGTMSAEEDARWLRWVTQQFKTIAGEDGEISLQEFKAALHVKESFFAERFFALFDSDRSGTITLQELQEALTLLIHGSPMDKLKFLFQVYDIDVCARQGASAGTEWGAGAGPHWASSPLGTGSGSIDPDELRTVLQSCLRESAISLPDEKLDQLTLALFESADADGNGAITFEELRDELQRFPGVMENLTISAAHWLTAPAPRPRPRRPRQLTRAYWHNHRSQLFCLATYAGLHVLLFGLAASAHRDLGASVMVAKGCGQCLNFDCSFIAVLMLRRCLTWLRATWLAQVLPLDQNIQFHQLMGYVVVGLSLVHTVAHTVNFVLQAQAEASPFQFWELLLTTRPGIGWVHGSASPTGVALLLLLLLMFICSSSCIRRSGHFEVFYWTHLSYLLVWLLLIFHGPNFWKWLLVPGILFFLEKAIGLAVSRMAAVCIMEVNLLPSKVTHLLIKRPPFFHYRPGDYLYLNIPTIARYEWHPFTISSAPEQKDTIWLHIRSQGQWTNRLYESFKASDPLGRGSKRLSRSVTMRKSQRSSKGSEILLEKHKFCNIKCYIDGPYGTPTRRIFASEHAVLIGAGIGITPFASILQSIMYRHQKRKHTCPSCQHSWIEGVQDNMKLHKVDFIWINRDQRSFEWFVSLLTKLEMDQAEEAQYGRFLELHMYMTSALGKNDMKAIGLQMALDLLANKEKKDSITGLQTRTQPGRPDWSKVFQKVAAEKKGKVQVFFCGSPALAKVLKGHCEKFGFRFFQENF
Sequence of NADPH oxidase 2 (Homo sapiens) (P04839 whole entry, looked up): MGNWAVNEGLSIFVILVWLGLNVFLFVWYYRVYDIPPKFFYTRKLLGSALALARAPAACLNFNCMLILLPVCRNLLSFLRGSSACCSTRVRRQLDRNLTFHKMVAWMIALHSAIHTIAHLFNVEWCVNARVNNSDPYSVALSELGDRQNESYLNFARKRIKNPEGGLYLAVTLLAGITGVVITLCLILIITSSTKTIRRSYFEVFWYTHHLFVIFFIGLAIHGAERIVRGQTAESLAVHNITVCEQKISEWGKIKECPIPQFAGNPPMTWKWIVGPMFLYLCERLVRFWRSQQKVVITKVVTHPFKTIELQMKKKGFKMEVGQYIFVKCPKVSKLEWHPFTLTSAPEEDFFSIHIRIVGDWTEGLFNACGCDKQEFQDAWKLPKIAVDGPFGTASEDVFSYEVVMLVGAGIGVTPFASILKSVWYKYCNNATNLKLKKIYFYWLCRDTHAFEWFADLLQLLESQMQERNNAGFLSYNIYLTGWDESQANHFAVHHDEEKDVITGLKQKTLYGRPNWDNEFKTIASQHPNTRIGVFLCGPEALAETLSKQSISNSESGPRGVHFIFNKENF

In the case of `O=C1O[C@H](c2ccccc2)[C@H](c2ccccc2)N2[C@H]1[C@@H](C(=O)O)[C@]1(C(=O)Nc3ccc(C#CCCO)cc31)[C@H]2c1ccc(OCCO)cc1`, the z-score is 0.761 (inactive) in [1]; 4.88 (inactive) in assay [3]; 0.927 (inactive) in assay [4]; 0.232 (inactive) in [5]; 0.138 (inactive) in assay [6]; 0.112 in [7]. The z-score in [8] is 1.43 (inactive); in assay [9] it was 1.21 (inactive); in [10], 0.51; in [11], 0.616; in assay [12], 1; in [13] it was 0.461. Moreover, the z-score in [14] is -0.963; in [15] it was 0.926; in [16], -0.76; in assay [17], -0.138 (inactive); in assay [18], 0.489; in assay [19] it was 0.492. Moreover, the z-score in assay [20] was 0.367 (inactive). Also, in assay [2], the composite z-score worked out at 0.154.

On to `COc1ccc(NN2C(C(O)c3ccc(I)cc3)C=CC3C(=O)N(C4CCCCC4)C(=O)C32)cc1` (stereo not given), for which the z-score in assay [1] is -0.111 (inactive); in assay [3], 3.84 (inactive); in [4], 1.16 (inactive); in assay [5] it was -0.0985 (inactive); in assay [6], 0.706 (inactive); in [7] it was -0.569. The z-score in [8] was 0.0194 (inactive); in [9], -0.672 (inactive); in [10] it was -1.16; in assay [11], -0.302; in [12], -0.971; in assay [13], 0.181. Moreover, the z-score in [14] is -1.06; in [15] it was 0.295; in [16], 0.126; in [17], 0.0889 (inactive); in assay [18], 0.0764; in assay [19], -1.65. Besides, in assay [20], the z-score was 1.47 (inactive). Moreover, the composite z-score in assay [2] was found to be 0.425.

For `O=C(NC1CC1)[C@@H]1c2ccccc2C(=O)N(Cc2cc(C(F)(F)F)cc(C(F)(F)F)c2)[C@H]1c1ccc(CO)cc1`, the z-score was -0.0602 (inactive) in assay [1]; 2.63 (inactive) in [3]; 0.26 (inactive) in [4]; 1.12 (inactive) in assay [5]; -0.558 (inactive) in assay [6]; 2.41 in [7]. The z-score was -0.397 (inactive) in assay [8]; -1.17 (inactive) in assay [9]; -2.23 in assay [10]; 1.68 in assay [11]; 1.61 in [12]; 0.289 in assay [13]. The z-score in [14] is 0.538; in assay [15] it was -1.32; in [16], 0.693; in assay [17], -0.439 (inactive); in [18], 0.801; in assay [19] it was -0.687. Also, in [20], the z-score was 0.307 (inactive). The compound further displayed a composite z-score in assay [2] of -0.308.

`CC(C)(C)N1CC=CC23O[C@@H]4/C=C\CCCOC(=O)C4[C@H]2C(=O)N(CCCCCO)[C@@H]3C1=O` (stereo not given in full): the z-score is -0.81 (inactive) in assay [1]; 0.373 (inactive) in assay [3]; 0.135 (inactive) in assay [4]; -1.09 (inactive) in [5]; 0.0116 (inactive) in assay [6]; -0.786 in [7]. The z-score in assay [8] is 1.16 (inactive); in assay [9], 0.0398 (inactive); in assay [10] it was 1.21; in assay [11], -0.373; in assay [12], 1.03; in assay [13], -0.927. Besides, the z-score was 1.59 in assay [14]; 0.382 in assay [15]; -0.0838 in assay [16]; 0.186 (inactive) in assay [17]; 0.116 in assay [18]; -0.00811 in assay [19]. Moreover, the z-score in assay [20] was -0.543 (inactive). The composite z-score in [2] was -0.191.

(Values after PubChem BioAssay.)
